{
  "source": "PubChem BioAssay AID1159580",
  "about": "(chemical genetic matrix, 2015)",
  "assay": "chemical genetic growth profiling, strain panel (AID 1159580);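 note: tested at 20 µM; growth read once vehicle control cultures reached saturation at 30 °C; 1 = growth at the plate median or of vehicle wells; lower values mean less growth of the strain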",
  "conditions": "S. cerevisiae deletion strains, growth OD",
  "note": "About 2,000 (36%) of roughly 5,500 compounds were called active. About 18% were inconclusive and are not listed. The list shows a part of the results. Unmarked numbers belong to inactive results. Cut-off read from the data, not from the text of the source: active = normalized growth mostly below about 0.91 (no sharp cut-off); inconclusive = no clear call, values can overlap the other calls; inactive = mostly above about 0.92.",
  "data": [
    {"smiles": "CC1OC(=O)C(C(C)C)NC(=O)C(C(C)C)OC(=O)C(C(C)C)NC(=O)C(C)OC(=O)C(C(C)C)NC(=O)C(C(C)C)OC(=O)C(C(C)C)NC(=O)C(C)OC(=O)C(C(C)C)NC(=O)C(C(C)C)OC(=O)C(C(C)C)NC1=O", "note": "(stereo unspecified)", "values": [
      {"measurement": "normalized growth", "setting": "locus YAL021C, strain ccr4, stronger effect = lower value", "value": "0.202 (active)"},
      {"measurement": "normalized growth", "setting": "locus YAL026C, strain drs2, stronger effect = lower value", "value": "0.544 (active)"},
      {"measurement": "normalized growth", "setting": "locus YAL030W, strain snc1, stronger effect = lower value", "value": "0.326 (active)"},
      {"measurement": "normalized growth", "setting": "locus YBL061C, strain skt5, stronger effect = lower value", "value": "0.229 (active)"},
      {"measurement": "normalized growth", "setting": "locus YBR009C, strain hhf1, stronger effect = lower value", "value": "0.223 (active)"},
      {"measurement": "normalized growth", "setting": "locus YBR023C, strain chs3, stronger effect = lower value", "value": "0.23 (active)"},
      {"measurement": "normalized growth", "setting": "locus YBR171W, strain sec66, stronger effect = lower value", "value": "0.54 (active)"},
      {"measurement": "normalized growth", "setting": "locus YBR231C, strain swc5, stronger effect = lower value", "value": "0.286 (active)"},
      {"measurement": "normalized growth", "setting": "locus YBR279W, strain paf1, stronger effect = lower value", "value": "0.544 (active)"},
      {"measurement": "normalized growth", "setting": "locus YCL011C, strain gbp2, stronger effect = lower value", "value": "0.28 (active)"},
      {"measurement": "normalized growth", "setting": "locus YCL016C, strain dcc1, stronger effect = lower value", "value": "0.238 (active)"},
      {"measurement": "normalized growth", "setting": "locus YCL069W, strain vba3, stronger effect = lower value", "value": "0.51 (active)"},
      {"measurement": "normalized growth", "setting": "locus YCR088W, strain abp1, stronger effect = lower value", "value": "0.51 (active)"},
      {"measurement": "normalized growth", "setting": "locus YDL005C, strain med2, stronger effect = lower value", "value": "0.332 (active)"},
      {"measurement": "normalized growth", "setting": "locus YDL040C, strain nat1, stronger effect = lower value", "value": "0.468 (active)"},
      {"measurement": "normalized growth", "setting": "locus YDR001C, strain nth1, stronger effect = lower value", "value": "0.615 (active)"},
      {"measurement": "normalized growth", "setting": "locus YDR069C, strain doa4, stronger effect = lower value", "value": "0.383 (active)"},
      {"measurement": "normalized growth", "setting": "locus YDR137W, strain rgp1, stronger effect = lower value", "value": "0.144 (active)"},
      {"measurement": "normalized growth", "setting": "locus YDR159W, strain sac3, stronger effect = lower value", "value": "0.318 (active)"},
      {"measurement": "normalized growth", "setting": "locus YDR195W, strain ref2", "value": "0.336 (active)"},
      {"measurement": "normalized growth", "setting": "locus YDR297W, strain sur2, stronger effect = lower value", "value": "0.404 (active)"},
      {"measurement": "normalized growth", "setting": "locus YDR334W, strain swr1, stronger effect = lower value", "value": "0.494 (active)"},
      {"measurement": "normalized growth", "setting": "locus YDR335W, strain msn5, stronger effect = lower value", "value": "0.697 (active)"},
      {"measurement": "normalized growth", "setting": "locus YDR392W, strain spt3, stronger effect = lower value", "value": "0.148 (active)"},
      {"measurement": "normalized growth", "setting": "locus YEL003W, strain gim4, stronger effect = lower value", "value": "0.357 (active)"},
      {"measurement": "normalized growth", "setting": "locus YEL037C, strain rad23, stronger effect = lower value", "value": "0.673 (active)"},
      {"measurement": "normalized growth", "setting": "locus YEL061C, strain CIN8 (second series), stronger effect = lower value", "value": "0.448 (active)"},
      {"measurement": "normalized growth", "setting": "locus YER015W, strain faa2, stronger effect = lower value", "value": "0.205 (active)"},
      {"measurement": "normalized growth", "setting": "locus YER016W, strain bim1, stronger effect = lower value", "value": "0.259 (active)"},
      {"measurement": "normalized growth", "setting": "locus YER111C, strain swi4, stronger effect = lower value", "value": "0.639 (active)"},
      {"measurement": "normalized growth", "setting": "locus YER155C, strain BEM2 (second series), stronger effect = lower value", "value": "0.6 (active)"},
      {"measurement": "normalized growth", "setting": "locus YFR010W, strain ubp6, stronger effect = lower value", "value": "0.535 (active)"},
      {"measurement": "normalized growth", "setting": "locus YGL167C, strain pmr1, stronger effect = lower value", "value": "0.166 (active)"},
      {"measurement": "normalized growth", "setting": "locus YGL173C, strain kem1, stronger effect = lower value", "value": "0.157 (active)"},
      {"measurement": "normalized growth", "setting": "locus YGL227W, strain vid30, stronger effect = lower value", "value": "0.599 (active)"},
      {"measurement": "normalized growth", "setting": "locus YGL240W, strain doc1, stronger effect = lower value", "value": "0.112 (active)"},
      {"measurement": "normalized growth", "setting": "locus YGL253W, strain hxk2, stronger effect = lower value", "value": "0.243 (active)"},
      {"measurement": "normalized growth", "setting": "locus YHR013C, strain ard1, stronger effect = lower value", "value": "0.159 (active)"},
      {"measurement": "normalized growth", "setting": "locus YHR027C, strain rpn1, stronger effect = lower value", "value": "0.331 (active)"},
      {"measurement": "normalized growth", "setting": "locus YHR142W, strain chs7, stronger effect = lower value", "value": "0.342 (active)"},
      {"measurement": "normalized growth", "setting": "locus YJL092W, strain hpr5, stronger effect = lower value", "value": "0.556 (active)"},
      {"measurement": "normalized growth", "setting": "locus YJL095W, strain BCK1 (second series), stronger effect = lower value", "value": "0.266 (active)"},
      {"measurement": "normalized growth", "setting": "locus YJL115W, strain asf1, stronger effect = lower value", "value": "0.79 (active)"},
      {"measurement": "normalized growth", "setting": "locus YJL129C, strain trk1, stronger effect = lower value", "value": "0.251 (active)"},
      {"measurement": "normalized growth", "setting": "locus YJL154C, strain vps35, stronger effect = lower value", "value": "0.688 (active)"},
      {"measurement": "normalized growth", "setting": "locus YJL164C, strain tpk1, stronger effect = lower value", "value": "0.267 (active)"},
      {"measurement": "normalized growth", "setting": "locus YJL166W, strain qcr8, stronger effect = lower value", "value": "0.115 (active)"},
      {"measurement": "normalized growth", "setting": "locus YJL187C, strain SWE1, stronger effect = lower value", "value": "0.343 (active)"},
      {"measurement": "normalized growth", "setting": "locus YKL160W, strain elf1, stronger effect = lower value", "value": "0.278 (active)"},
      {"measurement": "normalized growth", "setting": "locus YKR026C, strain gcn3, stronger effect = lower value", "value": "0.65 (active)"},
      {"measurement": "normalized growth", "setting": "locus YKR091W, strain srl3, stronger effect = lower value", "value": "0.476 (active)"},
      {"measurement": "normalized growth", "setting": "locus YLL001W, strain dnm1, stronger effect = lower value", "value": "0.499 (active)"},
      {"measurement": "normalized growth", "setting": "locus YLL026W, stronger effect = lower value", "value": "0.301 (active)"},
      {"measurement": "normalized growth", "setting": "locus YLL041C, strain sdh2, stronger effect = lower value", "value": "0.368 (active)"},
      {"measurement": "normalized growth", "setting": "locus YLR027C, strain aat2, stronger effect = lower value", "value": "0.27 (active)"},
      {"measurement": "normalized growth", "setting": "locus YLR221C, strain rsa3, stronger effect = lower value", "value": "0.326 (active)"},
      {"measurement": "normalized growth", "setting": "locus YLR258W, strain gsy2, stronger effect = lower value", "value": "0.349 (active)"},
      {"measurement": "normalized growth", "setting": "locus YLR262C, strain YPT6 (second series), stronger effect = lower value", "value": "0.132 (active)"},
      {"measurement": "normalized growth", "setting": "locus YLR320W, strain mms22, stronger effect = lower value", "value": "0.18 (active)"},
      {"measurement": "normalized growth", "setting": "locus YLR342W, strain FKS1, stronger effect = lower value", "value": "0.115 (active)"},
      {"measurement": "normalized growth", "setting": "locus YLR357W, strain rsc2, stronger effect = lower value", "value": 0.891},
      {"measurement": "normalized growth", "setting": "locus YLR370C, strain arc18, stronger effect = lower value", "value": "0.395 (active)"},
      {"measurement": "normalized growth", "setting": "locus YLR384C, strain iki3, stronger effect = lower value", "value": "0.464 (active)"},
      {"measurement": "normalized growth", "setting": "locus YML120C, strain ndi1, stronger effect = lower value", "value": "0.389 (active)"},
      {"measurement": "normalized growth", "setting": "locus YMR058W, strain fet3, stronger effect = lower value", "value": "0.486 (active)"},
      {"measurement": "normalized growth", "setting": "locus YMR125W, strain sto1, stronger effect = lower value", "value": "0.835 (active)"},
      {"measurement": "normalized growth", "setting": "locus YMR129W, stronger effect = lower value", "value": "0.411 (active)"},
      {"measurement": "normalized growth", "setting": "locus YMR205C, strain PFK2, stronger effect = lower value", "value": "0.278 (active)"},
      {"measurement": "normalized growth", "setting": "locus YMR231W, strain pep5, stronger effect = lower value", "value": "0.193 (active)"},
      {"measurement": "normalized growth", "setting": "locus YNL071W, strain lat1, stronger effect = lower value", "value": "0.0873 (active)"},
      {"measurement": "normalized growth", "setting": "locus YNL209W, strain ssb2, stronger effect = lower value", "value": "0.237 (active)"},
      {"measurement": "normalized growth", "setting": "locus YNL248C, strain rpa49, stronger effect = lower value", "value": 0.944},
      {"measurement": "normalized growth", "setting": "locus YNL322C, strain KRE1 (second series), stronger effect = lower value", "value": "0.463 (active)"},
      {"measurement": "normalized growth", "setting": "locus YNR049C, strain mso1, stronger effect = lower value", "value": "0.563 (active)"},
      {"measurement": "normalized growth", "setting": "locus YOR001W, strain rrp6, stronger effect = lower value", "value": "0.497 (active)"},
      {"measurement": "normalized growth", "setting": "locus YOR070C, strain gyp1, stronger effect = lower value", "value": "0.216 (active)"},
      {"measurement": "normalized growth", "setting": "locus YOR080W, strain dia2, stronger effect = lower value", "value": "0.381 (active)"},
      {"measurement": "normalized growth", "setting": "locus YOR083W, strain WHI5, stronger effect = lower value", "value": "0.318 (active)"},
      {"measurement": "normalized growth", "setting": "locus YOR106W, strain vam3, stronger effect = lower value", "value": "0.331 (active)"},
      {"measurement": "normalized growth", "setting": "locus YOR265W, strain rbl2, stronger effect = lower value", "value": "0.288 (active)"},
      {"measurement": "normalized growth", "setting": "locus YOR270C, strain vph1, stronger effect = lower value", "value": "0.227 (active)"},
      {"measurement": "normalized growth", "setting": "locus YOR290C, strain snf2, stronger effect = lower value", "value": "0.61 (active)"},
      {"measurement": "normalized growth", "setting": "locus YPL051W, strain arl3, stronger effect = lower value", "value": "0.125 (active)"},
      {"measurement": "normalized growth", "setting": "locus YPL078C, strain atp4, stronger effect = lower value", "value": "0.14 (active)"},
      {"measurement": "normalized growth", "setting": "locus YPL106C, strain sse1, stronger effect = lower value", "value": "0.359 (active)"},
      {"measurement": "normalized growth", "setting": "locus YPL240C, strain hsp82, stronger effect = lower value", "value": "0.412 (active)"}
    ]}
  ]
}
